Only some compounds are listed: those with a hit (about 1.5% of all), similar ones and a draw of the others.
Mtb MenB inh: blocks the Mycobacterium tuberculosis MenB enzyme. P9WNP5. MenB enzyme assay, absorbance read-out. inhibition, % (concentration not given with the values). 100,000 tested, 0.43% active; in the data active = inhibition above about 21%, passing the limit was not always enough
Polio RdRp inh: inhibitors of poliovirus RNA polymerase binding and polymerization; poliovirus polymerase elongation, fluorescence polarization; active compounds read low; % elongation, % (compound at 16.7 µg/mL); 150,000 tested, 0.66% active; in the data active = % elongation below about 90%
Target sequence (P03300 1749-2209 limits assumed): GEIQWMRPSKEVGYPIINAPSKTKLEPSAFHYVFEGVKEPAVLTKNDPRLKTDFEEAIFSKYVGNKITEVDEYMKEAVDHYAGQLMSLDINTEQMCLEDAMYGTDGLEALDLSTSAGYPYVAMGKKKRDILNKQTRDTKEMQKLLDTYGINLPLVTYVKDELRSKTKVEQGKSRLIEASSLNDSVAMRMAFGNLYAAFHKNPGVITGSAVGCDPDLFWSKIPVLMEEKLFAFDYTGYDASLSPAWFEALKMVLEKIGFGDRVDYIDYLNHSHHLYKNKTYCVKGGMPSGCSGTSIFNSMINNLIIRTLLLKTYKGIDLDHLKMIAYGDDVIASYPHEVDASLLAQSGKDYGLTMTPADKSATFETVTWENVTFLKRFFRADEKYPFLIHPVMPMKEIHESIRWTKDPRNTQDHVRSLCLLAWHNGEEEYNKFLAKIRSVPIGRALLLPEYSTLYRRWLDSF
Mtb MbtI inh: MbtI salicylate synthase inhibition; P9WFX0; inhibition, % (concentration not given with the values); purified MbtI enzyme, fluorescence intensity read-out; 100,000 tested, 0.89% active; in the data active = inhibition mostly above about 56%, no sharp cut-off; inactive = mostly below about 77%
The depositor's hits bear a star; nt = not tested or not shown; ! = not confirmed by another sample.

SMILES	Mtb MenB inh	Polio RdRp inh	Mtb MbtI inh
O=C(/C=C/Sc1nc2cc(Cl)ccc2s1)c1ccc(F)cc1	0	103	43
CC(C)Oc1ccc(CNC(=O)c2cnc3sc(N4CCCC4)nn3c2=O)cc1	nt	15*	nt
O=S(=O)(N1CCCCC1)N1CCN(CC(O)COc2ccc3cc(Br)ccc3c2)CC1 (stereo unspecified)	-9	101	-12
Cc1c(F)cccc1NC(=O)c1cc(=O)n(C)c(=O)n1C	4	103	-8
CCn1c2ccccc2c2cc(NC(=O)C(C)OC(=O)c3cccn3C)ccc21 (stereo unspecified)	-14	20*	17
O=C(NCc1ccccc1)/C(=C\c1ccccc1)NC(=O)c1ccccc1	-13	104	-8
O=C1C=CC(=O)C(Sc2nnnn2-c2ccccc2)=C1	-3	99	102*
CCOc1ccc(-c2cn3c(n2)sc2cc(C(=O)NCCCN(CC)CC)ccc23)cc1	nt	101	nt
COC(=O)c1nnn(CC(=O)Nc2ccc(C(C)C)cc2)c1C(=O)OC	9	98	-3
N#C/C(C(=O)N1CCCCC1)=C1/C(=O)Nc2ccccc21	-27	98	-1
Cc1cccc(NC(=O)c2ncoc2-c2ccccc2Cl)c1C#N	3	101	0
O=c1c(Cl)c(Cl)cnn1-c1ccc(C(F)(F)F)cn1	-31	88*	20
c1ccc(OCCSC2=NCCN2)cc1	-37	101	89*
O=C(NCC(c1ccco1)N1CCCCC1)c1ccc2c(=O)n3c(nc2c1)CCCCC3 (stereo unspecified)	-33	103	4
CCN(CC)c1ncc2c(=S)[nH]c(=S)[nH]c2n1	-9	100	-6
NC(=S)N/N=C1/C(=O)c2cccc3cccc1c23	-13	100	76*
O=C(N[C@@H](Cc1ccccc1)C(=O)OCc1ccccc1)c1ccco1	-11	80*	-8
Fc1ccc(C(c2nnnn2Cc2ccccc2)N2CCSCC2)cc1 (stereo unspecified)	0	102	-6
O=c1oc2ccccc2c2oc3cc(O)c(O)cc3c12	-4	100	82
Cc1cc(C)nc(SCC(=O)OCC(=O)c2ccc3[nH]c(=O)[nH]c3c2)n1	2	101	0
CN=C1S/C(=C\c2ccc(N3CCCC3)cc2)C(=O)N1C	-12	113	7
CN(CC(=O)O)Cc1cccnc1	26*	99	-4
CN(C)S(=O)(=O)c1cc(C(=O)NCC2CCCO2)c(Cl)cc1Cl (stereo unspecified)	2	99	nt
N#CCn1c(Cc2ccccc2)nc2ccccc2c1=O	48*	101	14
CN1CCN(C(=S)NC(CC(=O)c2ccccc2)c2ccccc2)CC1 (stereo unspecified)	-17	102	nt
SMILES	Mtb MenB inh	Polio RdRp inh	Mtb MbtI inh
FC(F)(F)c1ccc(-c2noc(C3CCCCC3)n2)cc1	-16	101	-29
CCN1C(=O)/C(=C/c2c[nH]c3ccccc23)c2ccccc21	-85	111	8
CCOC(=O)c1ccc(NC(=O)CCc2c(C)nc3c(-c4ccc(F)cc4)c(C)nn3c2C)cc1	nt	104	nt
CCN(CC)C(=O)COc1cccc2ccccc12	-18	99	10
Cc1cc(C(C)(C)CC(C)(C)C)ccc1OCCOCC[N+](C)(C)Cc1ccccc1	0	94*!	-16
O=C(CCCc1ccccc1)Nc1ccccc1O	-20	100	-3
COc1ccc(C2OC(=O)C(C)=C(O)C2(C)C)cc1OC (stereo unspecified)	-8	100	nt
CCNC(=S)N/N=C/c1ccc2ncccc2c1	-39	100	5
N#Cc1c(N)sn(-c2ccccc2)c1=S	-5	79*	94*
CC1=C/C(=N\Nc2nncc3ccccc23)CC1	-47	106	7
Cc1ccsc1C(O)c1nnc(-c2ccccc2)o1 (stereo unspecified)	7	99	-11
COc1cc(C)nc(SCC(N)=O)n1	0	100	-11
Cn1cc(NC(=O)N2CCCCC2)c2ccccc2c1=O	-20	100	10
CCN(CC)c1ccc(N)c(C)c1	-3	101	98*
C/C(=N\NC(=S)Nc1ccccc1C)c1ccc(O)cc1	-59	75*	93
CCOC(=O)c1sc(SCC(=O)c2ccc(Cl)cc2Cl)nc1C	1	86*	0
CCc1nn(CC(=O)NCCCN(CC)CC)c(=O)c2cc3occc3n12	nt	107	nt
O=C(NN1C(=O)c2ccccc2C1=O)c1ccccc1	8	100	nt
COC(=O)CC1C(=O)NCCN1C(=O)CSc1nc2ccccc2c(=O)n1-c1ccc(C)cc1 (stereo unspecified)	5	100	20
COC(=O)N/N=C1/C(=O)c2cccc3cccc1c23	-9	99	-1
CCNc1ncnc2c1nnn2C	nt	103	nt
CC1Sc2nnc(Cc3ccc(Br)cc3)n2N=C1c1ccc(NS(C)(=O)=O)cc1 (stereo unspecified)	-30	78*	26
CCC(=O)Nc1nc2c(s1)CSc1ccccc1-2	-11	100	96*
Nc1n[nH]c(C2CCCCC2)n1	-54	101	-2

Assay outcomes as filed in PubChem.
